# Assay results from the supplement of paper PMC3545927.
# Some of the results follow. The hit rate among all sequences tested is not known here.
# B1: HC2501 (peptide)
# chain: CASNPCSAHLAGNASASA
# B2: FS-1536 (peptide)
# chain: CAIRFRHLRSAGNASASA
# B3: FS-1413 (peptide)
# chain: CASLERHLRSAGNASASA
# B4: FS-779 (peptide)
# chain: CAGDNRHLRSAGNASASA
# B5: FS-1295 (peptide)
# chain: CAYRARQRRAAGNASASA
# B6: FS-1548 (peptide)
# chain: CANTARQRRAAGNASASA
# B7: FS-636 (peptide)
# chain: CAYRARLSRGAGNASASA
# B8: HC1909 (peptide)
# chain: CATTPCSGYWAGNASASA
# B9: HC517 (peptide)
# chain: CAAIKWEYVVAGNASASA
# B10: HC2255 (peptide)
# chain: CAEVVTSTWHAGNASASA
# B11: HC992 (peptide)
# chain: CAVGGVLAALAGNASASA
# B12: HC988 (peptide)
# chain: CAVVTSTWVLAGNASASA
# B13: HC304 (peptide)
# chain: CAVGQLFTFSAGNASASA
# B14: FS-1431 (peptide)
# chain: CAVMHRVARHAGNASASA
# B15: HC354 (peptide)
# chain: CAVTGGSAGHAGNASASA
# B16: FS-107 (peptide)
# chain: CAVVHRFARHAGNASASA
# B17: FS-1625 (peptide)
# chain: CADVSRNARHAGNASASA
# B18: FS-965 (peptide)
# chain: CAVGQRQARHAGNASASA
# B19: HC1233 (peptide)
# chain: CAVSFRVGLHAGNASASA
# B20: HC2035 (peptide)
# chain: CAVVHCSMSYAGNASASA
# Target: furin, P09958
# Sequence (P09958 whole entry): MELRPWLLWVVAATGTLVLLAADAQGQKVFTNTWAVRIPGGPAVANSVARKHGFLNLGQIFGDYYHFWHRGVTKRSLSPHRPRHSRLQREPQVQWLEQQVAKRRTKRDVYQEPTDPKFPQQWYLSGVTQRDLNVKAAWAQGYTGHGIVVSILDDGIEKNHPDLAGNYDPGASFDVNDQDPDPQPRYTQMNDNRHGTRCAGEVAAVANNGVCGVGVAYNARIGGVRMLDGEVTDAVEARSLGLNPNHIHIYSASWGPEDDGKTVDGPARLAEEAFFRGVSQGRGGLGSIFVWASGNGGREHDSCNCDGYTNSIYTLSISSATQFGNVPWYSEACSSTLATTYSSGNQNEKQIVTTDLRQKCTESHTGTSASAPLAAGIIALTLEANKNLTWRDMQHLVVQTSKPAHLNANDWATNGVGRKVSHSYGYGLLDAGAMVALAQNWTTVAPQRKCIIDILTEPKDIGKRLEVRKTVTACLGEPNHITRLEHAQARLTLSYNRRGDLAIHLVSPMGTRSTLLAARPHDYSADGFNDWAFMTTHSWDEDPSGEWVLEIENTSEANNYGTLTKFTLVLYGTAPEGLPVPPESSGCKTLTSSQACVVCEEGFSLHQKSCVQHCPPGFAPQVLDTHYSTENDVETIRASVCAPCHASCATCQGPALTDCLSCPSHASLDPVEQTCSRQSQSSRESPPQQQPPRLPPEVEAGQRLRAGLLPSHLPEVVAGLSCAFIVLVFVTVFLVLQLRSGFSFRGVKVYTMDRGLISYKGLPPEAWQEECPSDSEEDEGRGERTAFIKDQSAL
# Test: furin cleavage Z-score vs untreated control; higher = more cleavage, active = 3.5 or more, inactive = 1 or less, 8 variable residues between constant flanks
# Method in brief: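 Read counts from sequencing released DNA gave abundance for each bead-bound 8-mer peptide–cDNA fusion cut by purified furin over 7.5, 15 or 30 min. The cleavage Z-score compares log counts with furin-free reactions after lowess adjustment and median absolute deviation scaling.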
# 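Further: purified furin at 1:10 enzyme:substrate in 50 mM HEPES pH 7.5.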
Sequence,furin cleavage Z-score (7.5 min),furin cleavage Z-score (15 min),furin cleavage Z-score (30 min)
B1,0.199 (inactive),0.64 (inactive),0.644 (inactive)
B2,2.94,3.49,3.84 (active)
B3,3.94 (active),4.91 (active),3.46
B4,0.602 (inactive),0.112 (inactive),-0.651 (inactive)
B5,6.02 (active),5.59 (active),4.76 (active)
B6,10.2 (active),11.6 (active),8.92 (active)
B7,0.776 (inactive),2.55,2.96
B8,0.299 (inactive),1.62,-0.123 (inactive)
B9,-0.197 (inactive),-3.37 (inactive),-0.457 (inactive)
B10,1.36,-3.35 (inactive),0.0251 (inactive)
B11,-0.486 (inactive),-0.617 (inactive),-1.61 (inactive)
B12,-0.433 (inactive),-1.05 (inactive),-0.901 (inactive)
B13,0.324 (inactive),-1.01 (inactive),-1.31 (inactive)
B14,10.4 (active),9.27 (active),9.21 (active)
B15,0.0621 (inactive),-1.5 (inactive),-0.849 (inactive)
B16,10.1 (active),9.64 (active),8.96 (active)
B17,3.37,3.82 (active),3.7 (active)
B18,4.69 (active),5.78 (active),5.69 (active)
B19,-0.575 (inactive),0.122 (inactive),1
B20,-0.95 (inactive),-0.538 (inactive),-0.331 (inactive)
